# Sampled rows, rich in hits. Any-hit rate of the full collection: about 4.1%.
# Peg3 promoter: Peg3 promoter-driven luciferase inhibitors, primary screen, cell-based, HeLa, luciferase luminescence. HeLa PEG-Prom luciferase reporter, overnight. inhibition, % at 20 µM. 360,000 tested, 1.7% active;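 active = inhibition of at least 50% at 20 µM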
# Shn3 inh set2: reduction of Shn3 3'UTR firefly luciferase signal, primary screen, Schnurri-3 inhibitor project, cell-based, Clone20 osteoblasts, set 2. Clone20 osteoblast Shn3 3'UTR firefly luciferase, 24 h. inhibition, % at 12.5 µM. 360,000 tested, 0.52% active. AID 588674, 2011;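 active = mean inhibition of at least 75% with every replicate also reaching 75%; inconclusive = mean inhibition at least 75% but some replicate below; inactive = mean inhibition below 75%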;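 note: 0% = median of neutral control wells and 100% = pilot-screen positive control compound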
# TROY signal inh: inhibitors of TROY-driven NF-kB signaling, primary screen, Q293 LMP1-TROYcd cells, NF-kB luciferase, uHTS; Q293 LMP1-TROYcd NF-kB luciferase reporter, 4 h; inhibition, % at 10 µM; 360,000 tested, 0.98% active; AID 1347056, 2019;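 active = compounds whose plate-normalised and pattern-corrected inhibition of the luciferase reporter signal at the single screening dose is 50% or more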
# EBV LMP1 NFkB: EBV LMP1-driven NF-kappaB luciferase reporter inhibitors, primary screen, cell-based, luminescence, single point. inhibition, % at 12.5 µM. AID 504558, 2011. 350,000 tested, 0.69% active. LMP1-induced NF-kappaB luciferase reporter cells; in the data active = inhibition above about 41%; inconclusive = no clear call, values can overlap the other calls;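 note: 0% = neutral control wells and 100% = reference inhibitor control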
# TRPM1 prom inh: inhibitors of MITF-dependent TRPM1 promoter reporter, primary screen, cell-based, SK-MEL-5, single point, luciferase | AID 488899, 2010 | SK-MEL-5 TRPM1 promoter luciferase, 24 h | inhibition, % at 12.5 µM | 330,000 tested, 0.83% active;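 active = mean inhibition across replicates of 60% or more, whatever share of single replicates reaches that level; inconclusive = some that reach 60%, reason not given; inactive = mean inhibition across replicates below 60%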
# TWEAK Fn14 block: inhibitors of TWEAK-Fn14 signaling, primary screen, luciferase reporter cells, uHTS | TWEAK-stimulated Fn14 reporter cells, luciferase luminescence, 8 h | inhibition, % at 10 µM | 360,000 tested, 2% active | AID 1159606, 2016; in the data active = inhibition above about 50%
# Starred values were filed as active, the others as inactive; ? = inconclusive; . = not tested or not shown.
SMILES,Peg3 promoter,Shn3 inh set2,TROY signal inh,EBV LMP1 NFkB,TRPM1 prom inh,TWEAK Fn14 block
CCC(=O)OCCNc1cc(Sc2nccn2C)c2nonc2c1[N+](=O)[O-],105*,89*,44,26,92*,37
Cc1cc(C)n(CCC(=O)N/N=C/c2c(O)ccc3ccccc23)n1,65*,97*,19,56*,?,36
Cn1nc([N+](=O)[O-])nc1Sc1nnc(-c2ccccc2)o1,29,6,-5,3,12,69*
Cc1csc(NC(=O)c2cc3c(s2)CCCC3)n1,-40,25,35,8,5,71*
O=C(O)C1(Nc2ccccc2)CCCC1,-8,7,-11,-5,3,-8
CC1(C)Oc2cc3oc(=O)ccc3c3c2C2C1CCC(C)(O3)C2O (centres undefined),-6,4,0,.,.,-5
CCOC(=O)Cn1c(=NC(=O)c2ccc([N+](=O)[O-])s2)sc2ccccc21,-9,15,20,12,73*,-28
CCC(=O)N1CCN(c2ccc(Cl)cc2NC(=O)c2ccc([N+](=O)[O-])o2)CC1,19,-30,-5,-23,67*,9
COc1ccccc1N1C(=O)C=C(Sc2nc(C)cc(C)n2)C1=O,87*,-6,-2,.,.,11
COc1ccc(C)cc1-n1nnnc1SC(C)C(=O)NC1CCCC1 (centres undefined),14,6,17,-5,-3,-9
COc1ccc(/C=N/NC(=O)c2cc3cc(OC)c(OC)cc3[nH]2)cc1,-9,5,-2,11,-9,8
CC(=O)OCCNc1cc(N2CCN(C)CC2)c2noc3c2c1C(=O)c1ccccc1-3,3,0,-16,-5,.,-8
Cn1cc(-c2coc3c(C(=O)Nc4ccccc4)cccc23)cn1,-155,-9,-86,.,.,0
CC(C)(C)Nc1ncnc2sc(-c3ccccc3)cc12,-11,53,50,23,13,71*
CCOC(=O)c1ccc(NC(=O)COc2ccccc2CNCCc2ccccc2)cc1,98*,0,-3,-55,-2,-14
COC(=O)C(Cc1ccccc1)NC(=O)CCc1c[nH]c2ccccc12 (centres undefined),16,-9,6,-14,4,8
COc1ccc(C(Nc2ccccn2)c2oc(CO)cc(=O)c2O)cc1 (centres undefined),-3,-29,2,68*,-13,9
CC(C)CN(C(=O)CCCSc1nc2ccccc2[nH]1)c1c(N)n(Cc2ccccc2)c(=O)[nH]c1=O,10,-5,-18,1,2,-5
O=C(NC(Cc1ccccc1)C(=O)O)NC12CC3CC(CC(C3)C1)C2 (centres undefined),11,1,24,6,-6,-10
Cc1ccc(NC(=O)c2ccco2)nc1,-182,-79,-29,-6,-79,12
CC1CCC(C(=O)NC(C(=O)NCCc2ccc(S(N)(=O)=O)cc2)C(C)C)CC1 (centres undefined),14,-13,-7,.,-27,17
O=C(c1ccccc1F)N1CCN(c2ccc([N+](=O)[O-])c3ncccc23)CC1,14,31,1,2,25,0
CSc1ccc(NC(=O)Nc2cc(C)ccn2)cc1,-137,20,34,11,-34,69*
CC(NC(=O)CCNS(=O)(=O)c1cccc2nonc12)c1ccccc1 (centres undefined),5,-36,4,1,-2,6
Nc1nnc(SCc2ccc(Cl)cc2)s1,-82,-28,.,-5,-19,68*
SMILES,Peg3 promoter,Shn3 inh set2,TROY signal inh,EBV LMP1 NFkB,TRPM1 prom inh,TWEAK Fn14 block
O=C(COC(=O)c1ccccc1)NC1CCCCCC1,-80,9,-40,0,-3,-2
COC(=O)c1ccccc1OCCOCCOc1cccc2cccnc12,16,5,3,3,-7,-4
CCCNC(=O)COc1ccc2c(=O)c(Oc3ccccc3F)coc2c1,7,27,-13,5,10,-9
O=C(/C=C/Nc1ccc(S(=O)(=O)Nc2ncccn2)cc1)c1ccc(Cl)c(Cl)c1,-12,21,-10,-1,8,4
O=C(O)CC1NC(=S)N(Cc2ccccc2)C1=O (centres undefined),52*,-2,8,12,.,15
Cc1ccc(NC(=O)CCN2C(=O)CSC2=O)c(C)c1,-9,-6,.,10,3,74*
N#C/C(=N\Nc1ccc(S(=O)(=O)N2CCc3ccccc32)cc1)C(N)=S,43,20,72*,5,17,58*
O=C1/C(=C/c2ccccc2)CCCc2ccccc21,-56,-130,-26,-4,-36,-15
CC1Cc2ccccc2N1C(=O)c1cc2sccc2n1Cc1ccc(F)cc1 (centres undefined),54*,16,4,-9,13,17
COc1cc(CC(=O)N(C)CC(=O)Nc2ccc(Cl)c(C(F)(F)F)c2)cc(OC)c1OC,37,4,-1,7,9,0
C=CC(=O)Nc1cccc(N(C)c2ccnc(Nc3ccc(N4CCN(C)CC4)cc3)n2)c1,38,84,46,44*,25,-3
COc1cccc(NC(=O)COc2ccc(Br)c(C)c2)c1,-150,-8,-25,-1,-8,-22
O=C(N[C@@H]1c2ccccc2CC[C@@H]1OCc1ccccc1)c1ccc(-c2ccccc2)cc1,-1,51,8,-5,-15,3
COC(=O)C1=C(C)N(Cc2ccccc2)C(=NCc2ccccc2)N[C@H]1c1cccc(C(F)(F)F)c1,99*,17,17,7,89*,-7
COc1cc2sc3ccc(-c4ccc(CN5CCOCC5)cc4)cc3c(=O)c2cc1OC,99*,13,-19,8,2,2
Cc1onc(-c2ccccc2)c1C(=O)NC(=S)NNC(=O)c1ccc(O)cc1O,27,77,9,43*,47,38
Cc1ccccc1C(=O)N1CCN(c2ccc(NC(=O)c3ccc4c(c3)OCCO4)cc2)CC1,25,86*,46,43*,70*,73*
CCN(CC)S(=O)(=O)c1cc(NC(=O)C(=O)c2c(-c3ccccc3)cc3ccccn23)ccc1C,7,77,13,5,3,62*

# High-throughput results: PubChem, several laboratories
